# According to PubChem BioAssay (NCATS):
# Records with an inconclusive call do not appear. A call without a number means that no potency is given here. Unmarked numbers belong to inactive results. Activity calls are given as the source filed them. Calls come from the whole dose curve; as a rule, active = well fitted inhibition curve with a large enough effect; inconclusive = small, poorly fitted or top-dose-only effect; inactive = no such curve, though single readings can be large or run the other way.
# Columns and labels:
# [1] = tested on: Zika virus NS2B-NS3 protease (unlinked complex); assay: Primary screen GU Rhodamine qHTS for Zika virus inhibitors: Unlinked NS2B-NS3 protease assay (AID 1347159); note: nearly all actives have a fitted effect of over 60% in size
# Procedure, shortened: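 Noncovalent NS2B hydrophilic domain/NS3 protease complex (25 nM final) in 10 mM Tris-HCl pH 8.0, 0.01% Tween 20, preincubated 15 min with compounds (up to 114 microM), then 1.5 microM Rhodamine110 substrate. Fluorescence change over 15 min fitted to 4-parameter Hill.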
# [2] = tested on: Zika virus NS2B-NS3 protease (linked construct); assay: Primary screen NINDS Rhodamine qHTS for Zika virus inhibitors (AID 1347160); note: nearly all actives have a fitted effect of over 55% in size
# Procedure, shortened: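 Purified NS2B-NS3 protease with the NS2B hydrophilic domain joined by a flexible linker (25 nM) in 10 mM Tris-HCl pH 8.0, 0.01% Tween 20, preincubated 15 min at RT with compound; Rhodamine110 peptide substrate 1.5 µM; fluorescence change over 15 min; 4-parameter Hill fit.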
# Potency is the fitted concentration of half-maximal effect.
compound,measurement,setting,value
NC(=O)c1cccc2cn(-c3ccc(C4CCCNC4)cc3)nc12 (centres undefined),Potency,[1],inactive
same,Potency,[2],inactive
CC(C)N(CCCCOCC(=O)NS(C)(=O)=O)c1cnc(-c2ccccc2)c(-c2ccccc2)n1,Potency,[1],7.94 µM (active)
same,Potency,[2],28.2 µM (active)
C=C(CO)C12OC1C1(C)C(=CC2=O)C(O)C(O)CC1C (centres undefined),Potency,[1],inactive
same,Potency,[2],inactive
COc1ccc(/C=C\C(=O)O)c(O[C@@H]2O[C@H](CO)[C@@H](O)[C@H](O)[C@H]2O)c1,Potency,[1],inactive
same,Potency,[2],inactive
COc1cc2nc(N3CCC(N4CCCCC4)CC3)nc(NC3CCCCCC3)c2cc1OC,Potency,[1],inactive
same,Potency,[2],inactive
CCn1c(=O)c(-c2ccn[nH]2)cc2c(C)nc(N)nc21,Potency,[1],inactive
same,Potency,[2],inactive
CC1OC(OC2CCC3(C)C(CCC4(C)C3CC=C3C5CC(C)(C)CCC5(C(=O)OC5OC(CO)C(O)C(O)C5O)CCC34C(=O)O)C2(C)C)C(O)C(O)C1O (centres undefined),Potency,[1],inactive
same,Potency,[2],inactive
COc1cc(C(=O)NC2CCN(C)CC2)ccc1Nc1ncc2c(n1)N(C1CCCC1)CC(F)(F)C(=O)N2C,Potency,[1],inactive
same,Potency,[2],inactive
C[C@@H]1CCC2C(C)(C)[C@H](O)CC[C@]2(C)[C@@]12Cc1c(O)cc3c(c1O2)CNC3=O (some centres undefined),Potency,[1],inactive
same,Potency,[2],inactive
C[C@@H]1O[C@@H](O[C@@H]2[C@@H](O)[C@H](O[C@H]3[C@H](O[C@H]4CC[C@@]5(C)C(CC[C@]6(C)C5CC=C5[C@@H]7CC(C)(C)CC[C@]7(C(=O)O[C@@H]7O[C@H](CO)[C@@H](O)[C@H](O)[C@H]7O[C@@H]7O[C@@H](C)[C@H](O[C@@H]8O[C@@H](C)[C@H](O)[C@@H](O)[C@H]8O)[C@@H](O)[C@H]7O)CC[C@]56C)[C@@]4(C)CO)O[C@H](C(=O)O)[C@@H](O)[C@@H]3O)O[C@H](CO)[C@H]2O)[C@H](O)[C@H](O)[C@H]1O (some centres undefined),"activity change, negative = inhibition",[1],22.9% [at 19.1 µM]
same,"activity change, negative = inhibition",[2],3.12% [at 10.7 µM]
C=C[C@H]1[C@H](O[C@@H]2O[C@H](CO)[C@@H](O)[C@H](O)[C@H]2O)OC=C(C(=O)OC)[C@H]1C[C@@H]1c2cc(O)c(O)cc2CCN1C(C)=O,Potency,[1],inactive
same,Potency,[2],inactive
COC(=O)CCSCc1ccc(-c2onc(C)c2NC(=O)OC(C)c2ccccc2Cl)cc1 (centres undefined),Potency,[1],inactive
same,Potency,[2],inactive
O=C1N=C(N2CCOCC2)CN1c1ccc(Cl)cc1,Potency,[1],inactive
same,Potency,[2],inactive
C=C1CC[C@H]2[C@@](C)(CCC(O)[C@@]2(C)CO)[C@@H]1CCC1=CCOC1=O (some centres undefined),Potency,[1],inactive
same,Potency,[2],inactive
Cc1[nH]c2ccccc2c1CCNC(=O)c1ccccc1F,Potency,[1],inactive
same,Potency,[2],inactive
COC(=O)C1=CO[C@@H](O)C2C(CO)=CCC12 (some centres undefined),Potency,[1],inactive
same,Potency,[2],inactive
Cc1cc2c(F)c(Oc3ncnn4cc(OCC(C)O)c(C)c34)ccc2[nH]1 (centres undefined),Potency,[1],inactive
same,Potency,[2],inactive
COc1ccc(CCO[C@@H]2O[C@H](CO[C@@H]3OC[C@H](O)[C@H](O)[C@H]3O)[C@@H](O)[C@H](O)[C@H]2O)cc1,Potency,[1],inactive
same,Potency,[2],inactive
CCc1ccc(Cc2ccc3c(c2)[C@]2(OC3)O[C@H](CO)[C@@H](O)[C@H](O)[C@H]2O)cc1,Potency,[1],inactive
same,Potency,[2],inactive
C[C@@H]1CC[C@]2(C(=O)OC3OC(CO)C(O)C(O)C3O)CC[C@]3(C)C(=CCC4[C@@]5(C)CC[C@H](O)[C@](C)(C(=O)O)C5CC[C@]43C)C2[C@]1(C)O (some centres undefined),Potency,[1],inactive
same,Potency,[2],inactive
COCC1OC(OC(C)(C)C2CCC3(C)C=C(C4CCC5C4(C)CC(O)C4OC(C(C)(C)OC6OC(CO)C(O)C(O)C6NC(C)=O)CCC45C)CCC3O2)C(NC(C)=O)C(O)C1O (centres undefined),Potency,[1],inactive
same,Potency,[2],inactive
C/C(=C\CCC(C)CCO)C(=O)O[C@@H]1[C@@H](O)[C@H](OC2OC=C(C(=O)O)C3CCC(C)(O)C23)O[C@H](CO)[C@H]1O (some centres undefined),Potency,[1],35.5 µM (active)
same,Potency,[2],inactive
CC(=O)O[C@H]1CC[C@H](C)[C@@]2(C)[C@H](OC(C)=O)c3c(C)coc3C(=O)[C@H]12,Potency,[1],inactive
same,Potency,[2],inactive
C[C@@H]1O[C@@H](O[C@H]2[C@H](O)[C@@H](O[C@@H]3O[C@H](CO)[C@@H](O)[C@H](O[C@@H]4O[C@H](CO)[C@@H](O)[C@H](O)[C@H]4O)[C@H]3O)[C@H](O[C@H]3CC[C@@]4(C)C(=CC[C@@H]5C4CC[C@@]4(C)C5C[C@@H]5OC6(CC[C@@](C)(CO[C@@H]7O[C@H](CO)[C@@H](O)[C@H](O)[C@H]7O)O6)[C@@H](C)[C@@H]54)C3)O[C@@H]2CO)[C@H](O)[C@H](O)[C@H]1O (some centres undefined),"activity change, negative = inhibition",[1],33% [at 19.1 µM]
same,outcome,[2],inactive [at 10.7 µM]
CC(=O)N[C@H]1[C@H](O[C@H]2CC[C@@]3(C)C(CC[C@]4(C)C3CC=C3[C@@H]5CC(C)(C)CC[C@]5(C(=O)OC5OCC(O)C(O)C5O)CC[C@]34C)C2(C)C)O[C@H](COC2OC(C)C(O)C(OC3OC(C)C(O)C(O)C3O)C2O)[C@@H](O)[C@@H]1O (some centres undefined),Potency,[1],inactive
same,Potency,[2],inactive
C=C1C(O)C(O)C2(CC3C(C)=CCC4C(C)(CO)CCCC34C)OC2C1O (centres undefined),Potency,[1],inactive
same,Potency,[2],inactive
O=C(NCc1ccccn1)Nc1nnc(-c2ccco2)o1,Potency,[1],inactive
same,Potency,[2],inactive
